# In PubChem BioAssay (NCATS):
# Inconclusive results are not listed. Where a call stands in place of a potency, no number is given. The source made the active and inactive calls. The call rests on the fitted dose curve; in most records, active means well fitted inhibition curve with a large enough effect; inconclusive means small, poorly fitted or top-dose-only effect; inactive means no such curve, though single readings can be large or run the other way.
# Assay: Counterscreen for APE1 Inhibitors: Fluorescent Dye Displacement Validation Assay (AID 1707)
# Conditions: fluorescent dye displacement from DNA; series mostly up to 57.1 µM
# Description: In order to distinguish true inhibitors of DNA-processing enzymes from promiscuous DNA-binding compounds among screening assay hits, we developed a homogeneous and miniaturized assay based on fluorescent dye displacement test as originally described by Tse and Boger (Accounts of Chemical Research (2004) 37: 61-69). The assay is based on the strong enhancement of fluorescence when Thiazole Orange (ThO) binds to double-stranded DNA: conversely, in the presence of a DNA-binding compound, Thiazole Orange is displaced from the DNA and its fluorescence is reduced.
# Buffer. 50 mM Tris-HCl (pH7.5) containing 50mM NaCl, 2 mM MgCl2, and 0.01% Tween-20.
# Buffer containing 250 nM ThO in columns 3 and 4 as negative control (no dsDNA).
# Reaction mixture: 250 nM ThO and 50 nM dsDNA at final concentration dispensed throughout the plate: in columns 1, 2, 5-48. Column 1 is neutral (100% activity).
# 5''TAMRA- TC ACC FTC GTA CGA CTC
# 3'' AG TGG GAG CAT GCT GAG
# where F denotes tetrahydrofuran.
# Control: Pintool transfer of control compound WB64 (W4761, Sigma-Aldrich) to column 2 of all assay plates as a two-fold 16-point dilution in duplicate (concentration range 5.75 uM - 0.175 nM).
# Four uL of reaction mixtures were dispensed to 1536-well Greiner black solid bottom plates. Compounds (23 nL) were transferred […] in order to measure the endpoint fluorescence using 480 nm excitation and 540 nm emission fluorescence protocol.
row,Structure (SMILES),Potency
1,COc1ccccc1N1CCN(CCCNc2c(C)c(=O)n(C)c(=O)n2C)CC1,inactive
2,NCCS(=O)O,inactive
3,OCC1NCC(O)C(O)C1O (stereo not given),inactive
4,CN[C@H](CC(=O)O)C(=O)O,inactive
5,CC1=C(/C=C/C(C)=C/C=C/C(C)=C\C(=O)O)C(C)(C)CCC1,inactive
6,CC(C)C[C@H](NC(=O)C1OC1C(=O)O)C(=O)NCCCCN=C(N)N (stereo not given in full),inactive
7,NC(=Nc1ccccc1)NC(=O)c1nc(Cl)c(N)nc1N,inactive
8,CCCc1c(OCCCOc2ccc(OCC(=O)O)cc2)ccc(C(C)=O)c1O,inactive
9,CC#CCOC(=O)c1c(C)nc2sc3c(c2c1N)CCC(O)C3 (stereo not given),inactive
10,O=C(O)/C(=C/c1c(C(=O)O)[nH]c2cc(Cl)cc(Cl)c12)c1ccccc1,inactive
11,O=[N+]([O-])c1cccc2cn[nH]c12,inactive
12,O=C(O)C1=CCNCC1,inactive
13,O=C1NC(=O)c2cc(Nc3ccccc3)c(Nc3ccccc3)cc21,inactive
14,c1ccc(CN2CCC3(CCCc4ccccc43)CC2)cc1,inactive
15,Oc1cc(O)c2c(c1)O[C@H](c1ccc(O)c(O)c1)[C@@H](O)C2,inactive
16,Cc1ccccc1/C=C/C1=NCCN1,inactive
17,NCC(O)C1CCCCCCC1 (stereo not given),inactive
18,N=C(N)c1ccccc1,inactive
19,CNc1cc(NS(=O)(=O)c2ccc(N)cc2)nc(NC)n1,inactive
20,CCOC(=O)C12CC1/C(=N/O)c1ccccc1O2 (stereo not given),inactive

row,Structure (SMILES),Potency
1,O=C(OCCN1CCOCC1)C1(c2ccccc2)CCCCC1,inactive
2,COc1ccccc1N1CCN(CCN(C(=O)c2ccc(F)cc2)c2ccccn2)CC1,inactive
3,Cc1ccc([N+](=O)[O-])cc1S(=O)(=O)N(C)C,inactive
4,Clc1nccc2c1ccc1ccccc12,inactive
5,N[C@H](C(=O)O)[C@H](O)C(=O)O,inactive
6,COC1(C2=NCCN2)COc2ccccc2O1 (stereo not given),inactive
7,N[C@@H](Cc1ccc(F)cc1)C(=O)O,inactive
8,O=[N+]([O-])c1cccc2c(Br)[nH]nc12,inactive
9,COCc1nc2c([nH]1)c(=O)n(C)c(=O)n2CC(C)C,inactive
10,CCCN(CCc1ccccc1)C1CCc2c(O)cccc2C1 (stereo not given),inactive
11,NC(=O)CC[C@H](N)C(=O)O,inactive
12,CCC1(O)CC2CN(CCc3c([nH]c4ccccc34)[C@@](C(=O)OC)(c3cc4c(cc3OC)N(C)C3[C@]45CCN4CC=C[C@@](CC)([C@@H](OC(C)=O)[C@]3(O)C(=O)OC)[C@H]45)C2)C1 (stereo not given in full),inactive
13,O[Si](CCCN1CCCCC1)(c1ccc(F)cc1)C1CCCCC1 (stereo not given),inactive
14,Cn1cc(C(F)(F)F)nc1-c1ccc(OCC(O)CNCCOc2ccc(O)c(C(N)=O)c2)cc1 (stereo not given),inactive
15,C[N+](C)(C)CC=O,inactive
16,O=C(O)C1=CCCNC1,inactive
17,CCCC[C@@]1(C2CCCC2)Cc2cc(OCC(=O)O)c(Cl)c(Cl)c2C1=O,inactive
18,N#CC(C#N)=C(N)/C(C#N)=C/c1ccc(O)cc1,inactive
19,CN(C)C(=O)/N=N/C(=O)N(C)C,inactive
20,C=CC1(C)CC(=O)C2(O)C(C)(O1)C(OC(C)=O)C(O)C1C(C)(C)CCC(O)C12C (stereo not given),inactive
